A selection: hits, their analogues and other compounds. The true share with any hit is near 6.5%.
HCMV inh – inhibitors of human cytomegalovirus; HFF cells, HCMV-luciferase reporter, 72 h; active compounds read low; activity change, negative = inhibition, % at 57.5 µM; 4.5% of 410,000 active; in the data active = activity change below about -60%; inconclusive = no clear call, values can overlap the other calls; inactive = above about -39%
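After 16 h attachment at 37C, HFF cells received test compound and HCMV-luciferase (1 PFU/cell); reporter luminescence read 72 h later, data normalized against buffer-only and known inhibitor Salinomycin.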
LASV entry inh – inhibitors of Lassa virus binding or cell entry. Lassa virus pseudotype entry inhibition, cell reporter. Potency, µM (top dose mostly 37.9 µM), for inactives: at the top dose activity change, negative = inhibition, hits mostly inhibitors. 1.2% of 300,000 active; calls by dose curve; tested in HEK293 cells; note: potency is the fitted concentration of half-maximal effect; nearly all actives have a fitted effect of over 50% in size
MARV entry inh – inhibitors of Marburg virus binding or cell entry; Potency, µM (series often up to 37.8 µM), without a hit: at the top dose activity change, negative = inhibition, actives largely listed as inhibitors; 1.8% of 300,000 active; Marburg virus pseudotyped entry inhibition, cell reporter; calls by dose curve; tested in HEK293 cells; note: potency is the fitted concentration of half-maximal effect
FMDV inh – foot and mouth disease virus antiviral activity | FMDV antiviral cell-based qHTS | 1.2% of 410,000 active | Potency, µM (top dose mostly 57.9 µM), without a hit: top-dose activity change, negative = inhibition, usual class: inhibitors; calls by dose curve; tested in HEK293T cells; note: read-out not given here; potency is the fitted concentration of half-maximal effect; nearly all actives have a fitted effect of over 45% in size
Vaccinia Venus – inhibitors of vaccinia virus (Venus reporter); Vaccinia virus Venus reporter expression, fluorescence; Potency, µM (doses to about 36.5 µM), without a hit: top-dose activity change, negative = inhibition, usual class: inhibitors; 0.46% of 330,000 active; calls by dose curve; tested in A549 cells; note: potency is the fitted concentration of half-maximal effect; nearly all actives have a fitted effect of over 30% in size
VACV mCherry inh – inhibitors of vaccinia virus infection (mCherry reporter signal); Vaccinia virus mCherry reporter infection, fluorescence; 0.63% of 310,000 active; Potency, µM (titrated, usually from 36.5 µM), for the others: at the top dose activity change, negative = inhibition, usual class: inhibitors; calls by dose curve; tested in A549 cells; note: potency is the fitted concentration of half-maximal effect; nearly all actives have a fitted effect of over 35% in size
Active calls of the source: *; i = inactive; ? = inconclusive; / = no result shown; + = active, no number; [ ] = another dose, or the depositor's remark. % is set by controls: 0 for no effect and ±100 for the full control effect.

SMILES	HCMV inh	LASV entry inh	MARV entry inh	FMDV inh	Vaccinia Venus	VACV mCherry inh
O=C(NCc1ccccc1)c1cc2sccc2n1Cc1ccc(Cl)cc1	/	10.9%[46.1 µM]	-10.7%[46.1 µM]	-1.0%	-2.9%	-2.0%
C[C@@H]1CN([C@@H](C)CO)C(=O)CCCn2nncc2CO[C@H]1CN(C)C(=O)c1ccc2ccn(C)c2c1	-12.8	/	/	2.7%	-9.7%	i
COc1ccc2c3n(nc2c1)C(C)CN=C3c1ccc(Cl)cc1 (centres undefined)	34.5	/	/	/	/	/
Cc1ccc(-c2noc(-c3cccnc3NCc3ccco3)n2)cc1	56.0	24.3%[46.1 µM]	?	26.6%	0.2%	-12.8%
Cc1ccc2c(c1)N(C=Nc1c(C)cccc1Cl)C(c1ccccc1)c1cccn1-2 (centres undefined)	8.9	/	/	/	/	/
Cc1nn(-c2ccccc2)c(N2CCCC2)c1/C=N/NC(=O)c1cc(-c2ccccc2)nc2ccccc12	8.8	-29.1%	?	?	2.7%	-14.6%
COc1ccc(Nc2nccc3[nH]c(-c4cccc(OC(F)(F)F)c4)nc23)cc1OC	-9.4	/	/	/	/	/
O=C(Nc1ccccc1-c1ccccc1)c1ccc(Cl)c([N+](=O)[O-])c1	-32.3	23.1µM*	7.31µM*	-9.1%	12.6µM*	20µM*
O=C(NCc1ccccc1Cl)C(=O)NCC1OCCCN1S(=O)(=O)c1cccs1 (centres undefined)	/	7.3%	-8.3%	-3.8%	-6.8%	-8.7%
Cc1cccc(N2CCN(S(=O)(=O)c3ccc4c(c3)NC(=O)C(C)S4)CC2)c1C (centres undefined)	-78.6*	/	/	-22.2%	/	/
COc1cccc2c1C(=O)c1c(O)c3c(c(O)c1C2=O)C[C@@](O)(C(C)=O)C[C@@H]3O[C@H]1C[C@H](N)[C@H](O)[C@H](C)O1	-100.1*	?	0.231µM*	-14.6%	i	227.9%
Cc1ccc(NC(=O)CCN2C(=O)NC3(CCCC3)C2=O)cc1S(=O)(=O)N1CCOCC1	-8.1	/	/	-12.3%	/	/
CCCCNC(=O)c1cc2ccccc2s1	-0.3	-2.1%	0.5%[46.1 µM]	45.0%	-5.3%	-6.3%
CCOc1ccc(NC(=S)N(CCc2c(C)[nH]c3ccc(C)cc23)Cc2ccncc2)cc1	-29.1	-9.0%	2.31µM*	4.4%	-15.4%	-6.7%
CCOC(=O)c1c(-c2ccc(-c3ccccc3)cc2)csc1NC(=O)CCN1CCOCC1	-24.5	10µM*	?	-24.8%	?	?
COc1ccccc1N1CCN(C(=O)C2CCCN(c3ncnc4c3nc3n4CCCCC3)C2)CC1 (centres undefined)	7.4	?	?	?	-20.6%	-2.4%
Cc1cc2oc(C(=O)Nc3ccc(S(=O)(=O)N4CCCC(C)C4)cc3)cc(=O)c2cc1Cl (centres undefined)	-17.9	?	11.2µM*	0.0%	-12.1%	10.9%
Cc1cccc(-n2ncc3c2CCCC3NC(=O)CCN2CCCO2)c1C (centres undefined)	-75.9*	?	?	0.0%	-15.0%	-20.2%
CN(c1ccccc1)c1ccc(/C=C(\C#N)c2nnc3n2CCCCC3)cc1[N+](=O)[O-]	-77.7*	7.08µM*	?	-8.3%	12.1%	-6.0%
CC(NC(=O)COC(=O)c1cc(Cl)ccc1O)C1CC2CCC1C2 (centres undefined)	-3.8	/	/	?	/	/
C=CCOC(=O)N[C@@H](c1coc2ccccc2c1=O)[C@@H](C)C=CCC(=O)OC	/	/	-3.2%[14.2 µM]	/	/	/
CCOC(=O)C1(Cc2cccc(OC)c2)CCN(C/C=C/c2ccc(OC)cc2)CC1	?	?	?	14.1µM*	-12.5%	-21.3%
COc1ccc(-c2csc(N(CCCN(C)C)C(=O)c3ccc(OC)c(OC)c3)n2)cc1	10.8	/	/	?	-9.4%	1.8%
COc1ccc(C(C#N)=Cc2cc(OC)c(OC)c(OC)c2)cc1	15.8	/	/	/	/	/
C/C(=N\NC(=S)NCc1ccccc1)c1ccc(C)o1	-106.8*	?	21.6%[46.1 µM]	25.6%	-24.8%	?
SMILES	HCMV inh	LASV entry inh	MARV entry inh	FMDV inh	Vaccinia Venus	VACV mCherry inh
CCOc1ccc(/C=C(\C)C(=O)c2c(C)cc(C)[nH]c2=O)cc1	46.1	/	/	19.5%	/	/
CCCCn1c(-c2csc3c2CCCC3)n[nH]c1=S	44.2	-0.1%	2.5%	-7.0%	/	/
COc1cc(Cl)c(C)cc1NC(=O)Cn1cnc2sc(C)c(S(=O)(=O)N3CCCCC3)c2c1=O	-9.4	-1.4%[46.1 µM]	?	0.0%	-20.7%	-14.4%
Cc1cc(N2CCN(C(=O)Oc3ccc([N+](=O)[O-])cc3)CC2)c2ccccc2n1	?	/	/	25.1µM*	-20.2%	5.5%
CCN(CC)CCOC(=O)c1ccc(NC(=O)CCCN2C(=O)S/C(=C/c3ccc(OC)cc3)C2=S)cc1	/	?	?	3.55µM*	21.3%	1.4%
CCCCN(CC)C(=O)C1CCCN(c2ncnc3c2nc2n3CCCCC2)C1 (centres undefined)	-4.6	-24.0%[46.1 µM]	/	-29.7%	6.6%	-3.3%
Fc1cnc(N2CCN(c3ccccc3)CC2)nc1N1CCN(c2ccccc2)CC1	?	?	?	20µM*	-9.2%	i
CC(=O)c1c(C)[nH]c(C(=O)OCc2csc(CC(=O)Nc3ccccc3C)n2)c1C	24.8	/	/	20µM*	/	/
Cc1csc2ncnc(N3CCN(S(=O)(=O)c4cccc(C(F)(F)F)c4)CC3)c12	-92.3*	?	?	?	-13.2%	-3.1%
O=C(c1ccc2c(=O)n(Cc3ccc(Cl)cc3)c(=S)[nH]c2c1)N1CCCC1	29.4	/	/	-18.0%	/	/
Oc1ccc(/C=N/Nc2nccnc2Cl)c(O)c1	-97.4*	?	?	9.1%	?	2.51µM*
N#C/C(=C\c1ccc(OCc2ccc(Cl)cc2Cl)cc1)c1nc2ccccc2[nH]1	20.3	-0.5%[46.1 µM]	/	-27.1%	-12.7%	-6.7%
NC(=O)CN1C(=O)C(O)(CC(=O)/C=C\C=C\c2ccccc2)c2ccccc21 (centres undefined)	-69.6*	-10.3%	-39.5%	0.0%	?	?
O=C(NNC(=O)c1ccc(O)c(Cl)c1)c1cccc(S(=O)(=O)N2CCOCC2)c1	-2.7	-19.7%	10µM*	-0.5%	-2.2%	-12.2%
CC(C)c1nnc(NC(=O)CCS(=O)(=O)c2nc(-c3cccs3)cc(C(F)(F)F)n2)s1	43.3	?	13µM*	14.1µM*	/	/
COc1ccc([C@H]2CC(=O)C=C(c3cccc(C(C)C)c3)C2)cc1OC	-26.6	/	/	25.1µM*	?	?
C[C@@H]1CC=C[C@H]2[C@H]1C(=O)N(Cc1ccccc1)[C@H]2c1ccc2ccccc2c1Br	?	/	/	17.8µM*	?	-27.1%
Cc1ccc(NC(=O)CCC(=O)N/N=C/c2ccccc2O)cc1	3.0	/	/	14.8%	/	/
Cc1cc(C)cc(NS(=O)(=O)c2ccc(-c3cc(C)no3)cc2)c1	-80.3*	?	/	21.0%	?	-28.7%
O=C1CC(Sc2nnnn2C2CCCCC2)C(=O)N1c1ccccc1 (centres undefined)	-69.2*	-17.4%	-7.0%	/	-16.2%	-13.6%
O=C(c1ccc2c(c1)N(Cc1ccc(F)cc1Cl)C(=O)c1ccccc1S2)N1CCC2(CC1)OCCO2	-68.2*	?	/	-3.9%	-3.0%	-3.2%
CC(=O)Nc1nnc(S(=O)(=O)N2CCN(c3ccc(Cl)cc3[N+](=O)[O-])CC2)s1	-22.5	/	/	-19.8%	/	/
O=C(Nc1ccc(N2CCOCC2)cc1)c1cnsn1	-73.4*	/	4.1%	28.2µM*	-8.2%	-14.4%
C[C@@H]1C=CC(=O)O[C@@H]1c1ccc(Cl)cc1	-91.5*	/	/	28.2µM*	3.55µM*	?
CC1CCc2c(sc(NC(=O)Cn3cnc([N+](=O)[O-])n3)c2C(N)=O)C1 (centres undefined)	-62.4*	/	/	-12.6%	/	/
